In the supplement of paper PMC10849652:
Of roughly 7,900 targets only a part is listed; those with a hit were picked by preference. About 0.6% of all pairs of compound and target were hits.

Experiments:
Assay in all cases: log2 fold change, soluble protein after heating vs DMSO (PISA); higher = thermal stabilisation; K562 cells, 10 uM, 30 min; active = over 0.2 and 3.5 SD of the protein, either way, in both replicates (recomputed)
[1] = compound: C1=CC=C(C=C1)[C@H](COC2=CC3=C(C=C2)NC(=O)N3)NC(=O)C4=CC=CN(C4=O)CC5=CC(=C(C=C5)F)F
Outline: (§1)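 Aliquots of K562 cells (2×10^6 cells/mL) treated with 10 μM compound for 30 min were heated for 3 min over 48°C-58°C. After pooling and extraction in PBS with 0.5% NP-40 at 4°C, soluble protein from a 21,000xg, 90 min spin was quantified by TMTpro 16plex LC-MS/MS with channel sums equalised. Thermal stability is expressed against control samples, from duplicates, as a log2 fold change.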

[2] = compound: CC1=C(SC2=C1C(=N[C@H](C3=NN=C(N32)C)CC(=O)N)C4=CC=C(C=C4)Cl)C
Outline: as §1

[3] = compound: CC1=C2C(=CC=C1)N=C(N(C2=O)C3=CC=CC=C3C)CN4C=NC5=C(N=CN=C54)N
Outline: as §1

[4] = compound: Cc1sc2c(c1C)C(c1ccc(Cl)cc1)=N[C@@H](CC(=O)OC(C)(C)C)c1nnc(C)n1-2
Outline: as §1

[5] = compound: c1ccc([C@@H]2C[C@H]2NC2CCNCC2)cc1
Outline: as §1

Measured: log2 fold change

PSMB6 (UniProt P28072)
Chain of UniProt P28072 (P28072 whole entry, looked up): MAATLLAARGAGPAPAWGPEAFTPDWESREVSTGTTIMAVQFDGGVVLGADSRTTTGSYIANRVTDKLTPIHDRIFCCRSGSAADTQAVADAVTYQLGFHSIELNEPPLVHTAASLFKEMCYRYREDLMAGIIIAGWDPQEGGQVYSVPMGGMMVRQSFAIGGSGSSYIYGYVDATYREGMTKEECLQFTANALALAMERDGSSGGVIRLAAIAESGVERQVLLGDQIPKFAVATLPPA
inactive: [1] 0.023 | [2] -0.057 | [3] -0.015 | [4] 0.019 | [5] 0.081

PKN1 isoform 2 (UniProt Q16512)
Chain of UniProt Q16512 (Q16512 whole entry, looked up): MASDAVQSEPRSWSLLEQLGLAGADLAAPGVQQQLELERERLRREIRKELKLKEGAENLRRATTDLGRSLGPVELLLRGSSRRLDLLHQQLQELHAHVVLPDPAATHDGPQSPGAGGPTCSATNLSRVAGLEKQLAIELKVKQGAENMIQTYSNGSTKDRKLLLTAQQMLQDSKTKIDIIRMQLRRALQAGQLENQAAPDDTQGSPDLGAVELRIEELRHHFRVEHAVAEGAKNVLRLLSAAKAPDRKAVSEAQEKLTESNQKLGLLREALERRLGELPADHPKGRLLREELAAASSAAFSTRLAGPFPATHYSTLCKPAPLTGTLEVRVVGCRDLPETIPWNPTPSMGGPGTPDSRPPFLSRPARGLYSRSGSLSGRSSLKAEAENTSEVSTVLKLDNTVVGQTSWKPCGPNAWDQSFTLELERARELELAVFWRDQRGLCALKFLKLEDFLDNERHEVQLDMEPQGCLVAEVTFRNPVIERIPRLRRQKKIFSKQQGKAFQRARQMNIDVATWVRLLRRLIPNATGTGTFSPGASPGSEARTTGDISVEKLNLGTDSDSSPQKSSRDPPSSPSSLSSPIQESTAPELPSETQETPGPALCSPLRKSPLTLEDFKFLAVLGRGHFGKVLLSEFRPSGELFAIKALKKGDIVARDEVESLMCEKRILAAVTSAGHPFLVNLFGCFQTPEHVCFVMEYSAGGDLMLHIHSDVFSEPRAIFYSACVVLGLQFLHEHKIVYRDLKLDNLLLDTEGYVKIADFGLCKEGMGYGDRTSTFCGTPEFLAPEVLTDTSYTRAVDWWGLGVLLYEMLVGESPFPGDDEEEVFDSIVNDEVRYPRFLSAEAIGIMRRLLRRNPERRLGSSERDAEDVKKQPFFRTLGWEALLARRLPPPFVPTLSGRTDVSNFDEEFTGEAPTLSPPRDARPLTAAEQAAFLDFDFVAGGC
inactive: [1] -0.077 | [2] 0.079 | [3] 0.069 | [4] 0.015 | [5] 0

PSMD13 (UniProt Q9UNM6)
Chain of UniProt Q9UNM6 (Q9UNM6 whole entry, looked up): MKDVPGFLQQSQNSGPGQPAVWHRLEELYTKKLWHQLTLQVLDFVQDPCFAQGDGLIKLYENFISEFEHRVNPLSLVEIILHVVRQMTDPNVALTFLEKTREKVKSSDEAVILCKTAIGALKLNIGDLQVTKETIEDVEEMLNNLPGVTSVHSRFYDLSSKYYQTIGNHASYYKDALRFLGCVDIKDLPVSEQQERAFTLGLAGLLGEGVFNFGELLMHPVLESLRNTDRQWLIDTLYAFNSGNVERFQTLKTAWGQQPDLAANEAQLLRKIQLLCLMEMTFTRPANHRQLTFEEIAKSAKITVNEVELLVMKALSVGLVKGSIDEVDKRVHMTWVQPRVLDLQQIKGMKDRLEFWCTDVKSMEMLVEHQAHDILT
inactive: [1] -0.008 | [2] -0.096 | [3] -0.046 | [4] -0.028 | [5] 0

PEX11B (UniProt O96011)
Chain of UniProt O96011 (O96011 whole entry, looked up, change not shown): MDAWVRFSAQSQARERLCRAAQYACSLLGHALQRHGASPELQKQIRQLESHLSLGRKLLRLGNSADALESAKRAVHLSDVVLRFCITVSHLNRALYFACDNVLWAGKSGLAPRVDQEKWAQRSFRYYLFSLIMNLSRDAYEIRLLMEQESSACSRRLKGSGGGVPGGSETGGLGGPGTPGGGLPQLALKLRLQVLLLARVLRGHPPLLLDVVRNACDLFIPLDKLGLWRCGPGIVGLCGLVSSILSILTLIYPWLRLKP
inactive: [1] -0.027 | [2] 0.056 | [3] -0.01 | [4] -0.008 | [5] -0.005

PTP4A2 (UniProt Q12974)
Chain of UniProt Q12974 (Q12974 whole entry, looked up): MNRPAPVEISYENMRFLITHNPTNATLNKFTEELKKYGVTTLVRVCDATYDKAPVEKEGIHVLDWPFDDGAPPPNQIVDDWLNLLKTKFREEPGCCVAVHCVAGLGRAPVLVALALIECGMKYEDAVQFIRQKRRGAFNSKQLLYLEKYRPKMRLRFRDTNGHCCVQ
inactive: [1] -0.021 | [2] 0.028 | [3] 0.056 | [4] 0.052 | [5] -0.029

PSMD11 (UniProt O00231)
Chain of UniProt O00231 (O00231 whole entry, looked up): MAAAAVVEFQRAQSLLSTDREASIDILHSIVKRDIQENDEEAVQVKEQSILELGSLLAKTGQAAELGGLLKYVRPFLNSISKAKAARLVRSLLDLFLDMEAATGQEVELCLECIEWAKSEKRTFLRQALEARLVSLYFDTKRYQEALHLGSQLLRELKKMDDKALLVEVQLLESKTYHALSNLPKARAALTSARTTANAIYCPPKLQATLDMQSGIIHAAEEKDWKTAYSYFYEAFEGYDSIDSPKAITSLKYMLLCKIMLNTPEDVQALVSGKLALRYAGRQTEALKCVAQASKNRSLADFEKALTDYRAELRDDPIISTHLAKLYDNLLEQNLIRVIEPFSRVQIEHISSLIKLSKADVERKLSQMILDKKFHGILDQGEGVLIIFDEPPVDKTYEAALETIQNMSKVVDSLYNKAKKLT
inactive: [1] 0.043 | [2] -0.049 | [3] -0.053 | [4] -0.017 | [5] 0

QRSL1 (UniProt Q9H0R6)
Chain of UniProt Q9H0R6 (Q9H0R6 whole entry, looked up): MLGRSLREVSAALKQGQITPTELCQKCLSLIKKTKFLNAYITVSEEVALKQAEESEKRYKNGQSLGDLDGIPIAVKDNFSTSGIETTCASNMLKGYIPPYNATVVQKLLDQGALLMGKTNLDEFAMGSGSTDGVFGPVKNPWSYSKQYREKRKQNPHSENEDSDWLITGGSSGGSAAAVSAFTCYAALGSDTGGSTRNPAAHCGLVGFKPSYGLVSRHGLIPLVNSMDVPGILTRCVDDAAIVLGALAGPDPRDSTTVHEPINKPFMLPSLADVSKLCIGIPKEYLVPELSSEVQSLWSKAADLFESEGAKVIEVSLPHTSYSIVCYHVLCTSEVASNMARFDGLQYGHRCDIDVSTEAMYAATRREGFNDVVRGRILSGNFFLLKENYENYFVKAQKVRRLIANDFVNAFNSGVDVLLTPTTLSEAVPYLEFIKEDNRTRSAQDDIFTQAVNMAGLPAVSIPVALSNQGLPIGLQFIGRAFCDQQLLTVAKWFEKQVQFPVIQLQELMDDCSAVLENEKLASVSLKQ
inactive: [1] -0.01 | [2] 0.142 | [3] 0.147 | [4] 0.05 | [5] 0.041

PCTP (UniProt Q9UKL6)
Chain of UniProt Q9UKL6 (Q9UKL6 whole entry, looked up): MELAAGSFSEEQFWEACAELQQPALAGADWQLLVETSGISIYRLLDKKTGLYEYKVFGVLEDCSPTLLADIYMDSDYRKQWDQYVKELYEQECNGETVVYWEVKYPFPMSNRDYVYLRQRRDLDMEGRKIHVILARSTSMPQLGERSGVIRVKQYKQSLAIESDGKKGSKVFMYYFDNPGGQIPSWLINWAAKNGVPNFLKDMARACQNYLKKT
inactive: [1] -0.033 | [2] -0.101 | [3] 0.028 | [4] -0.023 | [5] 0.018

PSMD8 (UniProt P48556)
Chain of UniProt P48556 (P48556 whole entry, looked up): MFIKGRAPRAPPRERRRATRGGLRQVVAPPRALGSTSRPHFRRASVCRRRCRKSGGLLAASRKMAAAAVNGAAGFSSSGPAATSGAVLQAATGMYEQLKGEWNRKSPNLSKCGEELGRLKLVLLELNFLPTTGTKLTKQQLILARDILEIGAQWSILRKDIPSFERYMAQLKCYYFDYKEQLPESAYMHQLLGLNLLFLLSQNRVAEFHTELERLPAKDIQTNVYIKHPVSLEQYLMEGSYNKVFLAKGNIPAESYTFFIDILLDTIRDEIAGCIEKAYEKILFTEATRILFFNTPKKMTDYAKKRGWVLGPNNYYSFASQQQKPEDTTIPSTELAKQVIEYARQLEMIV
inactive: [1] 0.014 | [2] -0.07 | [3] -0.01 | [4] -0.001 | [5] 0.071
